What was measured:
[1] = molecular target: Death-associated protein kinase 1 (Homo sapiens) (UniProt P53355); conditions: at 10 µM
[2] = molecular target: Death-associated protein kinase 2 (Homo sapiens) (UniProt Q9UIK4); conditions: at 1 µM
[3] = molecular target: Death-associated protein kinase 2 (Homo sapiens) (UniProt Q9UIK4); conditions: at 10 µM
[4] = molecular target: T1, Serine/threonine-protein kinase DCLK2 (Homo sapiens) (UniProt Q8N568); conditions: at 1 µM
T1 sequence (whole entry): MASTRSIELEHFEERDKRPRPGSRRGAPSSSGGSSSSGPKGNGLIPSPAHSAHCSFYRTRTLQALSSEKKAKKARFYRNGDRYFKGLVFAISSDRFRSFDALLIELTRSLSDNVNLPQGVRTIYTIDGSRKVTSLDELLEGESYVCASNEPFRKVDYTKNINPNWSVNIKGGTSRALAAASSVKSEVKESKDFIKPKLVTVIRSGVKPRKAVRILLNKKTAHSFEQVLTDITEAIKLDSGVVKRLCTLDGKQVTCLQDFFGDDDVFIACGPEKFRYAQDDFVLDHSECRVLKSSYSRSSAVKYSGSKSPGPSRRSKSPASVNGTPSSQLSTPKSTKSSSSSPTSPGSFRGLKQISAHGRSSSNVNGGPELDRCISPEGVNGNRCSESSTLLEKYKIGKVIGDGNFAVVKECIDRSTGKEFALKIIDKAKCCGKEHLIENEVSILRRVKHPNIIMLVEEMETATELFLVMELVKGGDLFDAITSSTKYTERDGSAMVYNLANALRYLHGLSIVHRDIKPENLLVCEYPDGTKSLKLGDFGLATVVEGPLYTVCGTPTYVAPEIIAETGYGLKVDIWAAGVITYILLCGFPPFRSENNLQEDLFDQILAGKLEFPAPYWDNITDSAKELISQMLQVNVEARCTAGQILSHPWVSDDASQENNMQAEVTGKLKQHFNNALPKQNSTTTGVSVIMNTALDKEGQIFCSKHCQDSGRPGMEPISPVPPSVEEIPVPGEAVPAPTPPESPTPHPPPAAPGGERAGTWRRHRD

[5] = molecular target: T1, Serine/threonine-protein kinase DCLK2 (Homo sapiens); conditions: at 10 µM
[6] = molecular target: T2, Discoidin domain-containing receptor 2 (Homo sapiens) (UniProt Q16832); conditions: at 1 µM
T2 sequence (whole entry): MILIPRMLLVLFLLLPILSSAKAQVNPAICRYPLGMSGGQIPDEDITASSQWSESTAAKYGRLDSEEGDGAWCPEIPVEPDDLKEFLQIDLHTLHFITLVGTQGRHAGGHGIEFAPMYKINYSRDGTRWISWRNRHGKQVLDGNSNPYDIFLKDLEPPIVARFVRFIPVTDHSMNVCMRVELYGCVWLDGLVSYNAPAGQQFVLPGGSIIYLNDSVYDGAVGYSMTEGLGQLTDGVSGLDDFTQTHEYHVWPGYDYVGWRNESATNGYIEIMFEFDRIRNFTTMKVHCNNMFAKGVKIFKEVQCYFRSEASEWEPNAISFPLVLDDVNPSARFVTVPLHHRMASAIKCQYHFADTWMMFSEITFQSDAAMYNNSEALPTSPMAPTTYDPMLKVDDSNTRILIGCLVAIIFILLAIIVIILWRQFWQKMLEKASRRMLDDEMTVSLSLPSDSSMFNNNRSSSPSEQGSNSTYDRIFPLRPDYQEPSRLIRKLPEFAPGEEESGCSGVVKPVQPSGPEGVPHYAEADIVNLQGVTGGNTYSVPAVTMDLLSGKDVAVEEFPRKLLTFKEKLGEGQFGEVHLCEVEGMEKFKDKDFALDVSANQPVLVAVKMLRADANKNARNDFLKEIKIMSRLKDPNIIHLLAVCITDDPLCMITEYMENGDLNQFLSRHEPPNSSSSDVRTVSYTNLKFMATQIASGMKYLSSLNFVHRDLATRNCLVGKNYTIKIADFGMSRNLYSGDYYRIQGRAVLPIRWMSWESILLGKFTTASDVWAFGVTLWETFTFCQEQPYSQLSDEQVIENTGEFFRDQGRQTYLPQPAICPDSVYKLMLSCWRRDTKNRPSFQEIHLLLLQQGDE

[7] = molecular target: T2, Discoidin domain-containing receptor 2 (Homo sapiens); conditions: at 10 µM
[8] = molecular target: T3, Myotonin-protein kinase (Homo sapiens) (UniProt Q09013); conditions: at 10 µM
T3 sequence (whole entry): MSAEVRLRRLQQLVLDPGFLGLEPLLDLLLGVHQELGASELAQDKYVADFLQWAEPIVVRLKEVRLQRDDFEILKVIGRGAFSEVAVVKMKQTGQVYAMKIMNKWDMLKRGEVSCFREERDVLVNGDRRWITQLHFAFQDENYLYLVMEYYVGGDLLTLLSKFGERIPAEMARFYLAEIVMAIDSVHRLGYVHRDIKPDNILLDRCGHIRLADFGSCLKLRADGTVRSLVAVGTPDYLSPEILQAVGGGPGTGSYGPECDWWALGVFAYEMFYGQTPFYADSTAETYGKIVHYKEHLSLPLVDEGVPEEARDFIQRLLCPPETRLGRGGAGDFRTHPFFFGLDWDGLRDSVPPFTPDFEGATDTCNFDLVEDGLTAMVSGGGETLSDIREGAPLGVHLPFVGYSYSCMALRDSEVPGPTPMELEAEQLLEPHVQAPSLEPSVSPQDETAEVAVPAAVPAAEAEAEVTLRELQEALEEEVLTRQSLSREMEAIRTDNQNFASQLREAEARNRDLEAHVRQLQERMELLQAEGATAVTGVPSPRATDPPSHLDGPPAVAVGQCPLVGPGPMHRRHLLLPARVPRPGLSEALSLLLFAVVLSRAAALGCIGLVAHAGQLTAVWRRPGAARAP

[9] = molecular target: T4, Dual specificity tyrosine-phosphorylation-regulated kinase 2 (Homo sapiens) (UniProt Q92630); conditions: at 1 µM
T4 sequence (whole entry): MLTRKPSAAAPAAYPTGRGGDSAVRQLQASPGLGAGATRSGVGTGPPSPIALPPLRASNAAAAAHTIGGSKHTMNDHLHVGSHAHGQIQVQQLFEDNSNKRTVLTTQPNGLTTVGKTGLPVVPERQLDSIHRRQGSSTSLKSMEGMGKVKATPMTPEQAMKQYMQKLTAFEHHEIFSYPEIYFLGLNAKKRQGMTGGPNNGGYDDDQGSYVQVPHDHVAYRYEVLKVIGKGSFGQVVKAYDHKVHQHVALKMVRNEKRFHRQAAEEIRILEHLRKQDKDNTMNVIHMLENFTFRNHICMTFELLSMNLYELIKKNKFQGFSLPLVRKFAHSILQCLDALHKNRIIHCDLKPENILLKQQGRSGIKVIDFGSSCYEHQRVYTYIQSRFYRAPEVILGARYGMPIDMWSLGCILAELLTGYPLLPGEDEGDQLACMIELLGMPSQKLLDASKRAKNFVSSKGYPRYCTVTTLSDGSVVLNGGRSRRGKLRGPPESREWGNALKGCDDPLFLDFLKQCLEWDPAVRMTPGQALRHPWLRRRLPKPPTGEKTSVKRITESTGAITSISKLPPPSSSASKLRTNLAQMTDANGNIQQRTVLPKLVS

[10] = molecular target: T4, Dual specificity tyrosine-phosphorylation-regulated kinase 2 (Homo sapiens); conditions: at 10 µM
[11] = molecular target: T5, Ephrin type-A receptor 1 (Homo sapiens) (UniProt P21709); conditions: at 1 µM
T5 sequence (whole entry): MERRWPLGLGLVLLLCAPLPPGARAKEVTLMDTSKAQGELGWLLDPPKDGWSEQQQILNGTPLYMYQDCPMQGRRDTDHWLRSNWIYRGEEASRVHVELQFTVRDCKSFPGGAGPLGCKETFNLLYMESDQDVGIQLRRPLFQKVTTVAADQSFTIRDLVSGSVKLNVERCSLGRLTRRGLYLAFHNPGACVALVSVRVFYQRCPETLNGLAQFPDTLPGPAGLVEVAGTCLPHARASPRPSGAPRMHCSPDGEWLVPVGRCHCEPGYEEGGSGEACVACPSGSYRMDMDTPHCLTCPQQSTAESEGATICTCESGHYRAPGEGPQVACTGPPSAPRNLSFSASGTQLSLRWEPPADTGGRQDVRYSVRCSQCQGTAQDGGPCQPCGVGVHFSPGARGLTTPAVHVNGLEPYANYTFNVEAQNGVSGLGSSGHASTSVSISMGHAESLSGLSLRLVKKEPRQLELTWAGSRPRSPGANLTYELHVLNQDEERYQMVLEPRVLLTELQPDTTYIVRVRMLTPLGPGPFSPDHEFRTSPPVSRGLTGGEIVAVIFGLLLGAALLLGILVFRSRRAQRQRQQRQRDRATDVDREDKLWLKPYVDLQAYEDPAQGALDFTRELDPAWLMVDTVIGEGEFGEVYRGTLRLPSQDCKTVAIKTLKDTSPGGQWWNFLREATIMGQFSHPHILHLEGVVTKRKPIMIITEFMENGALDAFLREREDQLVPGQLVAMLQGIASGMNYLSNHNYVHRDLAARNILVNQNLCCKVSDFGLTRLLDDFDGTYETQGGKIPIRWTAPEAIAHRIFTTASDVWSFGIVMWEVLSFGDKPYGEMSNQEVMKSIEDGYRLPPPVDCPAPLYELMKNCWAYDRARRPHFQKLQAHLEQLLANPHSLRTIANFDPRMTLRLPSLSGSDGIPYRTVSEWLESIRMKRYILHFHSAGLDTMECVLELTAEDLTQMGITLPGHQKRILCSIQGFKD

[12] = molecular target: T5, Ephrin type-A receptor 1 (Homo sapiens); conditions: at 10 µM
[13] = molecular target: Ephrin type-A receptor 2 (Homo sapiens) (UniProt P29317); conditions: at 1 µM
Sequence of Ephrin type-A receptor 2 (Homo sapiens) (P29317 whole entry): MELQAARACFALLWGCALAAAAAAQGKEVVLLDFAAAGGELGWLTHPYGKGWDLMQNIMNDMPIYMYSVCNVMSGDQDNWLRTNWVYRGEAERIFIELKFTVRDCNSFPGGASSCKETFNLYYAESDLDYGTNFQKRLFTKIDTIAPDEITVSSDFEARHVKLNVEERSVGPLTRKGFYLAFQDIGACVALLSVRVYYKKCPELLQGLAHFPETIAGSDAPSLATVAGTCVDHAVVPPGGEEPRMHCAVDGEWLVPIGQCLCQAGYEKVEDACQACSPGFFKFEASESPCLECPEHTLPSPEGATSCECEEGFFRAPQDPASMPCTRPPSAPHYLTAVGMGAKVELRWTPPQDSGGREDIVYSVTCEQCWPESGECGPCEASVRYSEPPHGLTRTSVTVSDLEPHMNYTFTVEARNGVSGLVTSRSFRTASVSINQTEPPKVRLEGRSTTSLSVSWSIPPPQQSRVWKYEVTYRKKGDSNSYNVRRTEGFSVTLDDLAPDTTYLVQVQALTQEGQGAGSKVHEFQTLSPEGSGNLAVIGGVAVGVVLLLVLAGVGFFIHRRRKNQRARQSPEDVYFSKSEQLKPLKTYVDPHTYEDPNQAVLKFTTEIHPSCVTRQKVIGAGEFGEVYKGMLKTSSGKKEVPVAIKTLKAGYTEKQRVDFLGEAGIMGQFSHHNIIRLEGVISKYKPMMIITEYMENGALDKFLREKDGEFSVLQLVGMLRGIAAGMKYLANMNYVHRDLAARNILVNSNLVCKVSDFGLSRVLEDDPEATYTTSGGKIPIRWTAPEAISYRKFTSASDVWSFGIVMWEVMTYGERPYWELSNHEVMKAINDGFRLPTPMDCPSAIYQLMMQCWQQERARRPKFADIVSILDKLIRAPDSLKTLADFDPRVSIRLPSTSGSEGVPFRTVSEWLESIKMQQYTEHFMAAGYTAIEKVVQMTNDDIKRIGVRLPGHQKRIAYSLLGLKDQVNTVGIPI

[14] = molecular target: Ephrin type-A receptor 2 (Homo sapiens) (UniProt P29317); conditions: at 10 µM
[15] = molecular target: T6, Ephrin type-A receptor 3 (Homo sapiens) (UniProt P29320); conditions: at 1 µM
T6 sequence (whole entry): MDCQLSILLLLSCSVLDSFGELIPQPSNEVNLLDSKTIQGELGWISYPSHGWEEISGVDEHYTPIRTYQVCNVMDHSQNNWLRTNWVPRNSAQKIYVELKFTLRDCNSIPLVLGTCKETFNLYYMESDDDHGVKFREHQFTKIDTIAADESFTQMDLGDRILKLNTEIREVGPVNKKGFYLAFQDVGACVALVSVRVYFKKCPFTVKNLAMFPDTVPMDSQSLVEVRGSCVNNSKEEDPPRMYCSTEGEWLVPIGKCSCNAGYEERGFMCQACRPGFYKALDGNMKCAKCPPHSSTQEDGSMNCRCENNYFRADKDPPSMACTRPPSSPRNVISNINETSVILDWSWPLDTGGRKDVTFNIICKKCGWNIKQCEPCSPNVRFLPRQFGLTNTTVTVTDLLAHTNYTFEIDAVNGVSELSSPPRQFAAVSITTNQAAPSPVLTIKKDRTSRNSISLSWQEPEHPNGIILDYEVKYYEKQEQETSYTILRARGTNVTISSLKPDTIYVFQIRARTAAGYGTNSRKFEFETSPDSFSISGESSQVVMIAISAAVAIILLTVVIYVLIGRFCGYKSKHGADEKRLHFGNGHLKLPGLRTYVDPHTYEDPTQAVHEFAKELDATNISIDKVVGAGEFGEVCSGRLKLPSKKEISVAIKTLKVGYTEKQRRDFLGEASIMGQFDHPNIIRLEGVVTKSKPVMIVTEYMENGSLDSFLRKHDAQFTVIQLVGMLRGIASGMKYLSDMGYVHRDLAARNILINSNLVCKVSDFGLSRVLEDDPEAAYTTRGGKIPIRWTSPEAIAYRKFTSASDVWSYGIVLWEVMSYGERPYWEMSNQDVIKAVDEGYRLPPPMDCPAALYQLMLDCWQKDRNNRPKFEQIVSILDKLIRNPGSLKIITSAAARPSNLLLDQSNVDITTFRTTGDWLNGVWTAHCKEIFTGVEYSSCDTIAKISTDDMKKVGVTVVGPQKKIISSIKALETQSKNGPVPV

[16] = molecular target: T3, Myotonin-protein kinase (Homo sapiens); conditions: at 1 µM
[17] = molecular target: T7, Serine/threonine-protein kinase 17A (Homo sapiens) (UniProt Q9UEE5); conditions: at 1 µM
T7 sequence (whole entry): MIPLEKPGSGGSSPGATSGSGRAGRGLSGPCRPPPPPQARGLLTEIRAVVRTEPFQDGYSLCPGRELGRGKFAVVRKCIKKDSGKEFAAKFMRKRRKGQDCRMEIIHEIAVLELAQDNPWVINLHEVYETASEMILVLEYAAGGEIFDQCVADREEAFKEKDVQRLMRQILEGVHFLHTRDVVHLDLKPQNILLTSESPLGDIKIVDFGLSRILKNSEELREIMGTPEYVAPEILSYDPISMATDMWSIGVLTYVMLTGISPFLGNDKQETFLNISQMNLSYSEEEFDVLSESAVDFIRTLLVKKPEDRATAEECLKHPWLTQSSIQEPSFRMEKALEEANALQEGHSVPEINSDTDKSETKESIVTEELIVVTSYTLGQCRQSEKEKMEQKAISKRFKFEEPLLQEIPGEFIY

[18] = molecular target: T7, Serine/threonine-protein kinase 17A (Homo sapiens); conditions: at 10 µM

Sequence of Death-associated protein kinase 2 (Homo sapiens) (Q9UIK4 whole entry, looked up): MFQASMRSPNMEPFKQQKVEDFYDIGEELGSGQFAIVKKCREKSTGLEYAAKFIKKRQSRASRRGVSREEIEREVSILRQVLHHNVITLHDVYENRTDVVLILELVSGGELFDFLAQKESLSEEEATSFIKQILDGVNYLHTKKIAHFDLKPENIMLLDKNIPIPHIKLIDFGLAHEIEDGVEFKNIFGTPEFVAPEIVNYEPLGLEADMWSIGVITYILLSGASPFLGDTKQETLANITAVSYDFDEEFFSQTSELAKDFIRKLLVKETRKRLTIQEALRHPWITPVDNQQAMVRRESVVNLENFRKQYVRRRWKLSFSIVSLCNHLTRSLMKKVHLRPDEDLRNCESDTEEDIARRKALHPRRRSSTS
Sequence of Death-associated protein kinase 1 (Homo sapiens) (P53355 whole entry, looked up): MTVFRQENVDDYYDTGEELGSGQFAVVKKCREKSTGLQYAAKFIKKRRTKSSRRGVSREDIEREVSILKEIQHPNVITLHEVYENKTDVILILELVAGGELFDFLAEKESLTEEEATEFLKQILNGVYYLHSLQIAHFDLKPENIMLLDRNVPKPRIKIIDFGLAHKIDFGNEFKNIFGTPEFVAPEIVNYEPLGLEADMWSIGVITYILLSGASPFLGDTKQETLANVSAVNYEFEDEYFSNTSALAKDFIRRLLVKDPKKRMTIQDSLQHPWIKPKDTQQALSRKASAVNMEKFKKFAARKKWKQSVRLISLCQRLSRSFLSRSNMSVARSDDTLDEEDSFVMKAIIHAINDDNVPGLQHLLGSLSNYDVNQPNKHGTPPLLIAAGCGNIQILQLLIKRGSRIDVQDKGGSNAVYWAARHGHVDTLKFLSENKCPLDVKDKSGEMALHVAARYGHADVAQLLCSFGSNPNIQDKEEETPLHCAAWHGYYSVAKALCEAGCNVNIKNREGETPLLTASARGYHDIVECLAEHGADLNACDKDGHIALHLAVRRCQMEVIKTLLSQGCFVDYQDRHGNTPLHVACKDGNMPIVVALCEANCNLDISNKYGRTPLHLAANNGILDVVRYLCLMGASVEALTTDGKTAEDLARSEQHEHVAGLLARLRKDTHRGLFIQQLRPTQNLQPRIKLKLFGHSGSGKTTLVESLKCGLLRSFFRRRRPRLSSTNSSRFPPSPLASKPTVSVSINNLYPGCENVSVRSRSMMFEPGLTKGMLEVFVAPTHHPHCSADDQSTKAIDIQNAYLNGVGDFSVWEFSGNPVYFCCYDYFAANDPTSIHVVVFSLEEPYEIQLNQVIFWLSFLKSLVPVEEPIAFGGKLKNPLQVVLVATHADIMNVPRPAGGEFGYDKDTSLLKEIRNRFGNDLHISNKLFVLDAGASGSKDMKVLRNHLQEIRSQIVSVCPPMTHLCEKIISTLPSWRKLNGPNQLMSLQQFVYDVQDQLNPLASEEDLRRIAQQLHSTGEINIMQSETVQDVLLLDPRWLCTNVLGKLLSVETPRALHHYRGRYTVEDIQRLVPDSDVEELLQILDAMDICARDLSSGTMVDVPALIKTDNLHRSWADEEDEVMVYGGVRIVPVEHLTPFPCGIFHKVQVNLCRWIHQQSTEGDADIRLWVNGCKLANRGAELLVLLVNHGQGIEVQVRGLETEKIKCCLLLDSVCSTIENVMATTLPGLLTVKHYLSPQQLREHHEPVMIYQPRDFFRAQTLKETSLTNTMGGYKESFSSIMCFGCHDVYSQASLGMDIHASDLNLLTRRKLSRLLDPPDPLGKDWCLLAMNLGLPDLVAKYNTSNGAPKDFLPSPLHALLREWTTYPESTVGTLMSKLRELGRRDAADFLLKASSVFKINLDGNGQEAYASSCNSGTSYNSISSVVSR

Row | SMILES | residual activity [1] | residual activity [2] | residual activity [3] | residual activity [4] | residual activity [5] | residual activity [6] | residual activity [7] | residual activity [8] | residual activity [9] | residual activity [10] | residual activity [11] | residual activity [12] | residual activity [13] | residual activity [14] | residual activity [15] | residual activity [16] | residual activity [17] | residual activity [18]
1 | Cn1sc(=O)n(Cc2ccccc2)c1=O | 80% | 97% | 99% | 100% | 90% | 78% | 90% | 81% | 96% | 82% | 96% | 93% | 93% | 92% | 87% |  |  | 
2 | Nc1ncnc2c1c(-c1ccc(Oc3ccccc3)cc1)cn2C1CCCC1 | 69% | 101% |  | 91% | 93% | 105% | 53% | 127% | 91% | 82% | 72% | 18% | 100% | 55% | 101% | 127% | 110% | 104%
